# Screening results from PubChem.
# CIT2-GFP yeast – modulators of TOR pathway CIT2-GFP in S. cerevisiae; GFP response vs DMSO, % at 10 µM; S. cerevisiae CIT2-GFP strain, flow cytometry, 3 h; 100 means same as DMSO wells; AID 2029; 0.065% of 320,000 active;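 active means GFP response relative to DMSO above a set limit, near the screen mean plus 3 SD, cut at about 150% in these data; inconclusive means Fewer than 70 cells measured for a yeast strain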;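 further: ratio of well median GFP fluorescence to mean of DMSO wells on the plate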
# LAP4 TOR yeast – modulators of TOR pathway LAP4-GFP in S. cerevisiae | S. cerevisiae LAP4-GFP multiplex, flow cytometry GFP, 3 h; median GFP as percent of DMSO wells | GFP response vs DMSO, % at 10 µM | 0.34% of 320,000 active;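 active means GFP response vs DMSO above a set limit, about the screen mean plus 3 SD, cut at about 150% in these data; inconclusive means under 70 cell events counted for the yeast strain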
# MEP2 TOR yeast – modulators of TOR pathway MEP2-GFP in S. cerevisiae; GFP response vs DMSO, % at 10 µM; S. cerevisiae MEP2-GFP strain, flow cytometry GFP, 3 h; 100% = DMSO control level; AID 2016; 0.51% of 330,000 active;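 active means GFP response versus DMSO above a set limit, roughly screen mean plus 3 SD, cut at about 180% in these data; inconclusive means fewer than 70 cells counted for a yeast strain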;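 further: median GFP fluorescence of the barcode-gated MEP2-GFP cells per well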
# AGP1-GFP MLPCN – alters AGP1-GFP fluorescence in TOR pathway yeast screen; S. cerevisiae AGP1-GFP multiplex flow cytometry, 3 h; GFP as percent of DMSO wells; GFP response vs DMSO, % at 10 µM; 0.02% of 320,000 active;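 active means GFP response relative to DMSO above a set limit, near screen average plus 3 SD, cut at about 150% in these data; inconclusive means fewer than 70 cells counted for the yeast strain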;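 further: median GFP channel fluorescence of the gated AGP1 strain per well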
# Myeloid diff 2 – compounds promoting myeloid differentiation; ER-HoxA9 myeloid progenitors, lysozyme-GFP differentiation, flow cytometry; calls only at 10 µM; 1% of 360,000 active;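 active means normalized GFP-positive differentiation at or above the plate's own cutoff, the solvent-only control mean plus 3 SD; inconclusive means no clear call, values can overlap the other calls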;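 further: cells exposed to compound for four days before flow analysis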
# RPL19A TOR yeast – yeast TOR pathway RPL19A-GFP modulation; 0.3% of 330,000 active; S. cerevisiae RPL19A-GFP strain, flow cytometry, 3 h; active compounds read low; percent response vs DMSO, % at 10 µM;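 active means percent response vs DMSO below 50%; inconclusive means fewer than 70 events counted for the yeast strain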;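 further: median channel GFP fluorescence of the barcoded RPL19A-GFP strain; lower means less RPL19A-GFP as with rapamycin TOR inhibition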
# Myeloid diff CP1 – promotes myeloid progenitor differentiation; calls only; 2% of 2,300 active; AID 651706; shares compounds with Myeloid diff 2; ER-HoxA9 myeloid progenitors, GFP/Mac1 double-positive flow;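 active means share of green or green-and-red cells above 9 and 9% in run 1 or 4 and 3% in run 2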
# GFP autofluor – counter-screen for myeloid differentiation promoters: compound fluorescence. fluorescence response, % (concentration not given with the values). shares compounds with Myeloid diff 2. ER-HoxA9 myeloid progenitors, no estrogen, GFP autofluorescence flow cytometry; vehicle wells 0%, positive control 100%. AID 651707. 7.4% of 2,300 active;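 active means over 5% cells positive for green fluorescent reporter, or over 2% positive for both it and APC stain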
# Hits are given with their value; i = inactive; ? = inconclusive; nt = no result shown; + = active, no number. A selection: hits, their analogues and other compounds. The true share with any hit is near 1.8%.
SMILES,CIT2-GFP yeast,LAP4 TOR yeast,MEP2 TOR yeast,AGP1-GFP MLPCN,Myeloid diff 2,RPL19A TOR yeast,Myeloid diff CP1,GFP autofluor
CC1=CC(=C(C#N)C#N)c2ccccc2N1C,i,i,i,i,i,i,i,i
C=CCN1C(=O)C(Cc2ccc(C)cc2)S/C1=N/N=C/c1ccco1 (stereo unspecified),i,i,i,i,nt,i,i,i
Cc1ccc(S(=O)(=O)N2CC3C(=O)CC(c4ccccc4)N(S(=O)(=O)c4ccc(C)cc4)C3CC2c2cccc(Cl)c2)cc1 (stereo unspecified),nt,nt,nt,nt,+,nt,i,i
Cc1cc(C(=O)COC(=O)c2ccc(NC(=O)CC#N)cc2)c(C)n1CCc1ccc(F)cc1,i,i,i,i,i,i,i,i
CC(=O)N1CCc2cc(S(=O)(=O)NCCC(=O)Nc3ccc4c(c3)OCCO4)ccc21,i,i,i,i,i,i,i,i
CCC[n+]1c2ccccc2cc2ccccc21,?,i,i,i,i,i,nt,nt
COc1ccccc1N1CCN(C(=O)c2cccc(NC3=NC4CS(=O)(=O)CC4S3)c2)CC1 (stereo unspecified),i,i,i,i,i,i,nt,nt
Cc1nn(Cc2ccc(Cl)c(Cl)c2)c(C)c1NC(=O)c1sc2ccccc2c1Cl,i,i,i,i,i,i,nt,nt
CCn1cc(C(=O)NCC(OC)OC)c(=O)c2cc(S(=O)(=O)N3CCCC3)ccc21,i,i,i,i,i,i,nt,nt
Cc1ccc(NC(=O)c2ccc(NCCCN3CCC(C)CC3)c([N+](=O)[O-])c2)cc1F,i,i,i,i,i,i,i,i
Nc1nc2cc3c(cc2cc1C(=O)NCc1ccc(F)cc1)OCO3,nt,nt,nt,nt,+,nt,i,i
C=CCNC(=O)C1CCN(S(=O)(=O)CC)CC1,i,i,i,i,i,i,nt,nt
O=S(=O)(c1ccccc1)c1nc(-c2ccco2)oc1NCc1cccnc1,i,i,i,i,+,i,i,i
COc1ccc(-n2cc(CNC(C)c3ccncn3)c(-c3cccc(F)c3)n2)cc1 (stereo unspecified),i,i,i,i,i,i,nt,nt
COc1cc(OC)c(-c2c3cc(O)c(=O)cc-3oc3cc(O)c(O)cc23)cc1OC,i,i,i,i,+,i,i,99
Cc1ccc(-c2csc3nnc(SCC(=O)NCc4ccc5c(c4)OCO5)n23)cc1,i,i,i,i,i,i,nt,nt
O=C(NCc1ccccc1)c1cc(=O)[nH]c2ccccc12,nt,i,i,i,i,i,nt,nt
CCOC(=O)c1c(C)[nH]c(C(=O)OCC(=O)NCCc2ccc(OCC)c(OCC)c2)c1C,i,i,i,i,+,i,i,i
O=C1/C(=C\c2cc([N+](=O)[O-])ccc2O)SC(=S)N1Cc1ccc(Cl)cc1,i,i,i,i,i,i,i,74
CCn1cc(C(=O)NN)c(=O)c2cc(F)c(NC3CCCCC3)cc21,nt,nt,nt,nt,i,nt,i,i
Cc1[nH]c2ccccc2c1C(=O)/C=C\c1ccccc1Cl,i,i,i,i,+,i,i,i
CC(=O)NNC(=O)CCC(=O)Nc1ccccc1,i,i,i,i,i,i,i,86
c1ccc(-n2cc(CN3CCC(N4CCOCC4)CC3)c(-c3ccc4c(c3)OCO4)n2)cc1,i,i,i,i,+,i,i,i
COc1ccc(-c2nc(=S)n3ccsc3n2)cc1OC,i,i,i,i,i,i,nt,nt
CC1CC(C)CN(CCCNC(=O)C2CCC(=O)N2C2CCCC2)C1 (stereo unspecified),i,i,i,i,i,i,i,i
SMILES,CIT2-GFP yeast,LAP4 TOR yeast,MEP2 TOR yeast,AGP1-GFP MLPCN,Myeloid diff 2,RPL19A TOR yeast,Myeloid diff CP1,GFP autofluor
COc1cccc(C(=O)Nc2cccc(C(C)=O)c2)c1,i,i,i,i,i,i,nt,nt
CCc1nc2ccc(C(=O)Nc3cc(-c4ccccc4)ccc3OC)cn2c1N(C)Cc1ccc(OC)cc1,nt,nt,nt,nt,i,nt,nt,nt
CN1CCN(S(=O)(=O)c2ccc(NC(=S)NC(=O)c3ccccc3)cc2)CC1,i,i,i,i,+,i,i,i
O=C(Nc1cccs1)Nc1c(F)c(F)c(F)c(F)c1F,i,i,i,i,i,i,nt,nt
Cc1ccc2c(c1)CCCN2CC(=O)N(C)c1c(N)n(Cc2ccccc2)c(=O)[nH]c1=O,i,i,i,i,i,i,i,i
CC[C@@H](C)[C@@H]1CN([C@@H](CN2CCC[C@H]2CN2C(N)=NC[C@H]2C(C)C)C(C)C)C(=N)N1CCc1ccc(Cl)c(Cl)c1,i,i,i,i,i,i,nt,nt
Cc1nc2ccc(NC(=O)c3cccs3)cc2c(=O)n1Cc1ccc(Cl)cc1,i,i,i,i,+,i,i,i
CCOC(=O)CS(=O)(=O)CC(=O)Nc1ccc([N+](=O)[O-])cc1OC,i,i,i,i,i,i,nt,nt
COc1cc(C(=O)NCC(c2ccco2)N2CCCC2)ccc1OCc1ccc(Cl)cc1Cl (stereo unspecified),nt,nt,nt,nt,+,nt,i,i
CCOC(=O)c1c(/N=C/c2ccc(OC)cc2O)sc2c1CCN(C)C2,i,i,i,i,i,i,nt,nt
CCOC(=O)c1ccc(NC(=O)C2CCN(C(=O)c3ccc(OC)c(OC)c3)CC2)cc1,i,i,i,i,i,i,i,i
CCC(=O)NC(=S)Nc1ccc(NC(=O)c2ccccc2[N+](=O)[O-])cc1,i,i,i,i,i,i,i,i
Cc1cc(NC(=O)CCC(=O)N(c2ccccc2)C(C(=O)NC(C)(C)C)c2ccccc2Cl)no1 (stereo unspecified),i,i,i,i,i,i,nt,nt
CC12CC3CC(C1)CC(C(=O)NNC(=O)c1ccncc1)(C3)C2,i,i,i,i,i,i,nt,nt
O=C1OC(CC(=O)N(Cc2nnc(-c3ccccc3Cl)o2)C2CC2)c2ccccc21 (stereo unspecified),i,i,i,i,i,i,nt,nt
O=C(Nc1ccc2c(c1)OCO2)c1cnn2c(C(F)(F)F)cc(-c3ccco3)nc12,i,i,i,i,i,i,nt,nt
O=C(NC1CCN(Cc2ccccc2)CC1)C1CCCN(c2nnc(-n3cccc3)s2)C1 (stereo unspecified),i,i,i,i,i,i,i,i
O=C(Nc1ccccc1F)c1ccc([N+](=O)[O-])s1,i,i,i,i,+,i,i,i
O=C(Nc1cccc(S(=O)(=O)N2CCCCCC2)c1)C1CCC1,i,i,i,i,i,i,i,i
Cc1ccc(-n2nnnc2CNC(=O)c2ccc([N+](=O)[O-])o2)cc1C,i,i,i,i,+,i,i,i
FC(F)Sc1ccc(-n2cc(-c3ccc(Cl)cc3)[n+]3c2CCC3)cc1,i,i,i,i,i,i,nt,nt
